BAZ2B inh – blocks human BAZ2B | Q9UIF8 | AlphaScreen BAZ2B-H3K14Ac peptide displacement | 360,000 tested, 4.4% active | Potency, µM (doses to about 114 µM), for inactives: top-dose activity change, negative = inhibition, usual class: inhibitors | AID 504333; also: % is scaled to controls: 0 for no effect and ±100 for the full control effect; nearly all actives have a fitted effect of over 60% in size
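BAZ2B 50 nM plus b-H3(5-23)K14Ac 50 nM, PBS pH 7.4/0.01% Tween-20, 30 min RT; compound added (max 110 uM), 30 min RT; streptavidin donor/Ni-chelate acceptor beads 10 ug/mL final, 20 min dark; AlphaScreen read.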
GLS inhibitor – blocks human kidney-isoform glutaminase activity; O94925; GLS enzymatic activity, qHTS titration; Potency, µM (series often up to 45.5 µM), for inactives: top-dose activity change, negative = inhibition, hits mostly inhibitors; 410,000 tested, 0.21% active; AID 624170; also: % is scaled to controls: 0 for no effect and ±100 for the full control effect
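hKGA in 45 mM KH2PO4 pH 8.2, 0.02% Tween-20 with pin-transferred compounds; 1 mM L-glutamine (stock) plus glutamate oxidase/HRP/Amplex Red coupling added. Fluorescence read initially and after 30 min at RT.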
JMJD2A Tudor inh – inhibitors of human JMJD2A Tudor domain; Potency, µM (series often up to 114 µM), for inactives: at the top dose activity change, negative = inhibition, usual class: inhibitors; O75164; 390,000 tested, 4.4% active; AlphaScreen JMJD2A-Tudor / H3K4me3 peptide binding; also: % is scaled to controls: 0 for no effect and ±100 for the full control effect; nearly all actives have a fitted effect of over 50% in size
G9a block – inhibitors of human histone lysine methyltransferase G9a. Q96KQ7. G9a H3K9 monomethylation, AlphaScreen, 2 h. Potency, µM (top dose mostly 102 µM), for the others: at the top dose activity, negative = inhibition, hits mostly inhibitors. 350,000 tested, 8.8% active; also: % is scaled to controls: 0 for no effect and ±100 for the full control effect; nearly all actives have a fitted effect of over 75% in size
Target sequence (Q96KQ7 913-1193 limits assumed): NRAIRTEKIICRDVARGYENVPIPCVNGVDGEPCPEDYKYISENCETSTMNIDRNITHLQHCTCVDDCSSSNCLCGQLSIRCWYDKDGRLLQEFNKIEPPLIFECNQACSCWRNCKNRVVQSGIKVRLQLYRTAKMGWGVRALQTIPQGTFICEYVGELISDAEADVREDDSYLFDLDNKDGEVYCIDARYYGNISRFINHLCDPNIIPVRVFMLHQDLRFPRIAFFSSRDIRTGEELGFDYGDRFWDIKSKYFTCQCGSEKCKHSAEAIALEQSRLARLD
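AlphaScreen detection with an anti-monomethyl H3K9 antibody quantified product after a 2 h room-temperature reaction containing 500 nM biotinylated H3K9 peptide, 20 µM SAM and 20 nM enzyme, which had been preincubated 15 min with compound.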
HP1b chromo inh – HP1-beta chromodomain-methylated histone interaction inhibition; AlphaScreen HP1-beta / biotin-H3K9me3 peptide binding; Potency, µM (series often up to 114 µM), for inactives: top-dose activity change, negative = inhibition, usual class: inhibitors; 390,000 tested, 0.56% active; P83916; also: nearly all actives have a fitted effect of over 70% in size
Target sequence (P83916 whole entry, looked up): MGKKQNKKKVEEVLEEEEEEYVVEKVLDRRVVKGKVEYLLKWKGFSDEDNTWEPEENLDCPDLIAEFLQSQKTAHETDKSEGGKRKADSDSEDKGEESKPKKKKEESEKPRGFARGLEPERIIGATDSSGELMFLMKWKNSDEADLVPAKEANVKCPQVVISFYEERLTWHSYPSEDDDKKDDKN
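HP1-beta protein (50 nM final) preincubated 30 min at room temperature with biotinylated H3(1-18)K9me3 peptide (50 nM) in PBS pH 7.4, 0.01% Tween-20, then compound added for 30 min. AlphaScreen streptavidin donor/nickel chelate acceptor beads (10 ug/mL final), 30 min dark, luminescence read.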
Starred values were filed as active, the others as inactive; ? = inconclusive; . = no result given; ! = not confirmed by another sample; [ ] = dose if it differs, or a comment. Only some compounds are listed: those with a hit (about 10% of all), similar ones and a draw of the others. Calls follow the shape of the dose curve; as a rule, active = well fitted curve in the direction sought with a large enough effect; inconclusive = small, poorly fitted or top-dose-only effect, or another doubt; inactive = no such curve, though single readings can be large; an effect the other way counts as inactive or inconclusive. Potency is read from the fitted curve at half-maximal effect.

SMILES	BAZ2B inh	GLS inhibitor	JMJD2A Tudor inh	G9a block	HP1b chromo inh
Nc1ccc(NC(=O)c2ccccc2)c2c1C(=O)c1ccccc1C2=O	-29%	-2%	?	?	2%
CCOC(=O)N1CCN(C(=O)C[C@@H]2C[C@@]3(C(=O)OCC)CCC=C3N(Cc3ccc4c(c3)OCO4)C2=O)CC1	.	1%	.	.	.
CCOc1cc(/C=N/Nc2cc(C)nc(-n3nc(C)cc3C)n2)ccc1O	?	13%	?	45µM*	117%
CCCC1=C/C(=C/c2ccc(-c3ccccc3OC)o2)C(=O)O1	40µM*	-11%	?	28µM*	-28%
COc1ccc(S(=O)(=O)N(CC(=O)Nc2cc(Cl)ccc2C)Cc2ccccc2)cc1OC	3%	3%	-25%	1%[59 µM]	58%
Cc1onc(-c2c(Cl)cccc2Cl)c1NC(=O)NNc1c(Cl)cncc1Cl	0%	5%	-14%	3%	63%
NC(=O)CCC(NC(=O)OCc1ccccc1)C(=O)OCC(=O)c1ccccc1 (stereo unspecified)	.	0%	.	.	.
COc1ccc(OCC(=O)NC(=S)NNC(=O)COc2ccc(Br)cc2Cl)cc1	-8%	-21%	8.9µM*	1.6µM*	?
Cn1c2ccccc2c(=O)c2c(=O)n(Cc3ccco3)c(-c3ccc(F)cc3)nc21	-24%	5%	-24%	?	26%
CCC(c1ccccc1)C(CC)c1cc(O)c(O)c(O)c1 (stereo unspecified)	.	11µM*	-13%	.	-9%[57 µM]
CC(=O)Nc1ccc(SCCN2CC[C@@H](O)CCC2=O)cc1	7%	-1%	-6%	-10%[2.33 µM]	52%
N#Cc1nc(-c2ccc(COc3ccccc3)o2)oc1N1CCN(c2ccccc2)CC1	?	-3%	-14%	?	18%
CCOC(=O)N1CCN(C(=S)NC(=O)c2nn(C)cc2Br)CC1	-7%	-6%	-22%	?	33%
Cc1ccc(C2C(C(=O)c3cc4ccccc4o3)=C(O)C(=O)N2CCN2CCOCC2)cc1 (stereo unspecified)	-29%	11%	?	40µM*	4%[57 µM]
Cc1csc(=O)n1CC(=O)OCc1nnc(-c2ccc([N+](=O)[O-])cc2)o1	-5%	-4%	-11%	32%[12.7 µM]	26%
CN(Cc1ccccc1)N=Nc1ccccc1	.	5%	.	.	.
CCOC(=O)C1=C(O)C(=O)N(Cc2cccnc2)C1c1ccc(OC)cc1 (stereo unspecified)	-36%	-15%	-7%	?	45%
Cc1ccc2c(c1)NC(=O)C(CC(=O)NCc1ccc(F)cc1)O2 (stereo unspecified)	-25%	0%	-2%	50µM*	31%
COc1cccc2sc3cc(C#Cc4ccccn4)ccc3c(=O)c12	.	-3%	28µM*	.	-7%
N#Cc1nc(-c2ccco2)oc1N1CCN(c2cccc(Cl)c2)CC1	25µM*	1%	?	?	?
Fc1ccccc1C1c2[nH]c3ccccc3c2CCN1Cc1cccn1-c1ncccn1 (stereo unspecified)	32µM*	11%	?	.	?
COc1ccc(-c2nc3c(c(SCC(=O)Nc4cccc(O)c4)n2)Cc2c(CO)cnc(C)c2O3)cc1	?	-22%	-35%	11µM*!	13%[57 µM]
O=C(CSC1=NS(=O)(=O)c2cc(Cl)ccc2N1)Nc1cccc(F)c1	10%	1%	-5%	-9%	33%
CCN(CC)CCP(=O)(c1ccccc1)c1ccccc1	12%	2%	-15%	-2%[12.7 µM]	14%
CCC(=O)NC1=C(Cl)C(=O)C(NC(=O)CC)=C(Cl)C1=O	45µM*	?	4µM*	0.25µM*	4µM*
SMILES	BAZ2B inh	GLS inhibitor	JMJD2A Tudor inh	G9a block	HP1b chromo inh
O=C1/C(=C/c2ccccc2Cl)SC(=S)N1CCCC(=O)N(CCO)c1ccccc1	3.2µM*	2%	8.9µM*	20µM*	-23%
Cc1ccc(CCNC(=O)C(C)n2nc(C)c3c(C)n(-c4ccccc4)nc3c2=O)cc1 (stereo unspecified)	-12%	-1%	-15%	58%	-2%
[N-]=[N+]=CC(=O)CC(c1ccccc1)N1C(=O)c2ccccc2C1=O (stereo unspecified)	32µM*	7%	50µM*	?	17%
COc1cccc(C(=O)N2c3nc(-c4ccco4)nn3C3(CCCCC3)[C@@H]3CCCC[C@@H]32)c1	?	1%	-24%	18µM*	22%
S=c1[nH]nc(-c2c[nH]c3ccccc23)o1	-15%	8%	?	?	55%
CC1CCCN(C(=O)COC(=O)c2ccc3[nH]c4c(c3c2)CCCC4)C1 (stereo unspecified)	50µM*	16%	-9%	?	-5%
Cc1ccccc1-n1c(-c2ccc(Cl)cc2)cnc1SCC(=O)NC1CCS(=O)(=O)C1 (stereo unspecified)	50µM*	-17%	?	8.9µM*	-29%
O=C(CN1CCOCC1)Nc1ccc(C2CCCCC2)cc1	-6%	1%	-16%	-12%[59 µM]	31%
O=C(CN1CCN(c2ccccc2O)CC1)Nc1ccc2c(c1)CCC2	-9%	0%	?	71µM*	-12%
CCc1cccc(NC(=O)CCNS(=O)(=O)c2cc(Br)cnc2N)c1	-13%	4%	-21%	-11%	.
COc1cccc(OC)c1OCCN(C)C	35µM*	-3%	1µM*	?	?
O=C(CCC1COc2ccccc2O1)Nc1ccccn1 (stereo unspecified)	8%	1%	0%	8%[12.7 µM]	36%
O=S(=O)(/N=C(\c1ccc(F)cc1)N1CCOCC1)c1ccccc1	.	-8%	.	.	.
O=C(c1ccc(Cl)cc1)C(CN1CCCCC1)c1ccccc1 (stereo unspecified)	51%	5%	-21%	-18%	39%[57 µM]
COc1cccc(OC)c1OCCCOc1cccc2cccnc12	-19%	-6%	-14%	15%	24%
CC(=O)c1ccc(-n2c(CCC(=O)O)ccc2-c2ccc(Br)cc2)cc1	?	12%	?	40µM*	-8%
COc1ccc2nc(C)c(C(=O)OCCN(C)C)cc2c1	5%	.	.	50µM*	.
COc1ccc(-n2c(C)cc(/C=C3\SC(=S)N(Cc4ccco4)C3=O)c2C)cc1	?	-4%	?	25µM*	-5%
O=C(O)CCC(=O)N1N=C(c2cccs2)CC1c1ccc(Br)cc1 (stereo unspecified)	-18%	13%	-13%	-15%[2.33 µM]	20%
Cc1ccccc1-c1nc(CS(=O)CC(=O)NCc2ccccc2)c(C)o1 (stereo unspecified)	-16%	2%	-29%	50µM*	19%

Screens as filed in PubChem BioAssay.
